L3MBTL1 block: L3MBTL1 (human) inhibition | AlphaScreen L3MBTL1–H3K9me1 peptide binding | 0.66% of 230,000 active | Potency, µM (series often up to 57.1 µM), without a hit: top-dose activity, negative = inhibition, usual class: inhibitors | AID 485360; note: nearly all actives have a fitted effect of over 60% in size
Target sequence (Q9Y468 whole entry, looked up): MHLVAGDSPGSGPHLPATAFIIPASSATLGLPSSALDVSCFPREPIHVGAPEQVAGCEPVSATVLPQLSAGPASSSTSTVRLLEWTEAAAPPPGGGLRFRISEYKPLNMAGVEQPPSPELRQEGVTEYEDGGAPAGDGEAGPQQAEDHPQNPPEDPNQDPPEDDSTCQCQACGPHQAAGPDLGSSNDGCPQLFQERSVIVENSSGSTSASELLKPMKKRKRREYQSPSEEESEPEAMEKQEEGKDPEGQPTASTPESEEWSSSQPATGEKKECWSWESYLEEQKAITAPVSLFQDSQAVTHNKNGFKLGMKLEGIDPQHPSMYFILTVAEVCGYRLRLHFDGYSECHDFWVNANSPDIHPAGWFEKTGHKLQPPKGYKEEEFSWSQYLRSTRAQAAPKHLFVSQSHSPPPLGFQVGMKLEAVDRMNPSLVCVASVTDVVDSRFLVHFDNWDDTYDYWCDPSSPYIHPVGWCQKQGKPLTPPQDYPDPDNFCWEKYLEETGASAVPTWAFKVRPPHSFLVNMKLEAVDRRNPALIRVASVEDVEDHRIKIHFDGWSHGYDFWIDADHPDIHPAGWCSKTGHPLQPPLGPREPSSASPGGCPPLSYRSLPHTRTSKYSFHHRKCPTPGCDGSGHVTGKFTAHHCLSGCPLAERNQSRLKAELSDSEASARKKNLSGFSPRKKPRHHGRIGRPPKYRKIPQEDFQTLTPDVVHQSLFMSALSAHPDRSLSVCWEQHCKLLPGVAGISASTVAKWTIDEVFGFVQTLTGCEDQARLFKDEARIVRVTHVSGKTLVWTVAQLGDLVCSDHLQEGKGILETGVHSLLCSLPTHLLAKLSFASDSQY
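AlphaScreen assay: L3MBTL1 (50 nM final) was preincubated 30 min at room temperature with biotinylated H3(1-15)K9me1 peptide (75 nM final), then 30 min with library compounds; streptavidin donor and nickel chelate acceptor beads (10 ug/mL final) added, 30 min dark.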
RECQ1 inh-1: RECQ1 (human) helicase inhibition | P46063 | 0.54% of 240,000 active | Potency, µM (doses to about 57.3 µM), without a hit: at the highest dose activity, negative = inhibition, hits mostly inhibitors | RECQ1 DNA unwinding, red fluorescence kinetic read | AID 2549;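 note: plate controls were vehicle for no effect and no enzyme for full effect; nearly all actives have a fitted effect of over 30% in size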
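RECQ1T1 50 nM; forked duplex (20 bp + 30-nt ss tails) 200 nM, ATP 2 mM final; pH 8.0, 2 mM MgCl2, 2.5 ug/ml poly(dI-dC); 15 min compound preincubation; discontinuous kinetic read over 2 h at RT.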
BLM inh-1: Bloom syndrome helicase (human) inhibition | P54132 | recombinant BLM DNA unwinding, fluorescence dequenching | Potency, µM (highest dose often 56.1 µM), without a hit: at the top dose activity change, negative = inhibition, hits mostly inhibitors | 0.2% of 350,000 active | AID 2528;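 note: plate controls were vehicle for no effect and no enzyme for full effect; nearly all actives have a fitted effect of over 35% in size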
APE1 inh-1: inhibitors of human APE1 endonuclease. P27695. recombinant APE1, TAMRA/BHQ-2 abasic DNA cleavage fluorescence. Potency, µM (top dose mostly 65.8 µM), for the others: top-dose activity change, negative = inhibition, usual class: inhibitors. 0.35% of 350,000 active. AID 2517;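 note: plate controls were vehicle for no effect and reference inhibitor for full effect; nearly all actives have a fitted effect of over 55% in size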
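Quantitative HTS: incision of a TAMRA/BHQ-2 double-stranded substrate bearing a tetrahydrofuran abasic site by 0.75 nM APE1 raises fluorescence. Substrate 50 nM final, added after 15 min compound preincubation at room temperature; progress as third-minus-first kinetic read difference.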
DNA dye displace: displaces fluorescent dye from DNA, flagging APE1 artifacts; shares compounds with APE1 inh-1; Potency, µM (series often up to 28.5 µM), without a hit: at the highest dose activity change, negative = inhibition, hits mostly inhibitors; 7% of 480 active; AID 2564; DNA fluorescent dye displacement counterscreen, fluorescence;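 note: loss of thiazole orange fluorescence as the dye is displaced from duplex DNA; 0% = ThO with dsDNA and no compound and -100% = ThO without dsDNA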
Endo IV inh: counter-screen for APE1 inhibitors: inhibitors of E. coli endonuclease IV | AID 2565 | 4% of 560 active | E. coli Endo IV, fluorogenic AP-site DNA cleavage | shares compounds with APE1 inh-1 | Potency, µM (series often up to 27.1 µM), for the others: top-dose activity change, negative = inhibition, hits mostly inhibitors;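 note: plate controls were uninhibited enzyme wells for no effect and no enzyme buffer wells for full effect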
APE1 inh-2: confirmation of inhibitors of human APE1 endonuclease. AID 2572. purified APE1, fluorogenic abasic-site DNA cleavage. shares compounds with APE1 inh-1. Potency, µM (doses to about 57.1 µM), inactives show top-dose activity change, negative = inhibition, usual class: inhibitors. 44% of 750 active; note: nearly all actives have a fitted effect of over 30% in size
APE1 FP inh: compounds that displace a DNA probe from human APE1; APE1 binding to TAMRA-labelled double-stranded DNA, fluorescence polarization displacement; Potency, µM (titrated, usually from 28.5 µM), inactives show top-dose activity, negative = inhibition, usual class: inhibitors; shares compounds with APE1 inh-1; 7% of 480 active
BLM inh-2: BLM (human) helicase inhibition, confirmation; shares compounds with BLM inh-1; BLM DNA unwinding, fluorescence quenching, biochemical; Potency, µM, for inactives: max response, negative = inhibition, usual class: inhibitors; 40% of 220 active; AID 2585;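 note: strand separation dequenches TAMRA so unwinding raises red fluorescence; series mostly up to about 69 µM; nearly all actives have a fitted effect of over 45% in size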
RECQ1 conf: confirmation of human RECQ1 helicase inhibitors. shares compounds with RECQ1 inh-1. RECQ1 helicase DNA unwinding, fluorescence. Potency, µM (series often up to 229 µM), without a hit: at the top dose activity change, negative = inhibition, actives largely listed as inhibitors. 28% of 610 active; note: nearly all actives have a fitted effect of over 45% in size
ADP FP counter: counter-screen for RECQ1 inhibitors: ADP displacement. shares compounds with RECQ1 inh-1. ADP fluorescence polarization displacement counterscreen. Potency, µM (series often up to 228 µM), for inactives: at the highest dose activity change, negative = inhibition, usual class: inhibitors. 27% of 530 active; note: nearly all actives have a fitted effect of over 45% in size
RECQ1 inh-2: RECQ1 helicase inhibition confirmed, round 2 | Potency, µM (highest dose often 119 µM), for inactives: at the top dose activity, negative = inhibition, hits mostly inhibitors | recombinant RECQ1 DNA unwinding, red fluorescence | 15% of 1,100 active | shares compounds with RECQ1 inh-1; note: nearly all actives have a fitted effect of over 50% in size
The depositor's hits bear a star; i = inactive; ? = inconclusive; / = no result shown; ! = repeats disagree; [ ] = remark or other dose. Hits are enriched below; roughly 0.78% of the tested compounds scored in any of these assays. Calls come from the whole dose curve; as a rule, active = well fitted curve in the direction sought with a large enough effect; inconclusive = small, poorly fitted or top-dose-only effect, or another doubt; inactive = no such curve, though single readings can be large; an effect the other way counts as inactive or inconclusive. Unless noted, % is set by controls: 0 for no effect and ±100 for the full control effect; potency is the fitted concentration of half-maximal effect.

SMILES	L3MBTL1 block	RECQ1 inh-1	BLM inh-1	APE1 inh-1	DNA dye displace	Endo IV inh	APE1 inh-2	APE1 FP inh	RECQ1 inh-2	others
COc1ccc(NC(=O)c2cc(-c3ccco3)nc3ccccc23)cc1S(=O)(=O)N1CCOCC1	-86%	?	?	4µM*	13µM*	3%	13µM*	?	?
O=c1ccc2ccccc2[nH]1	/	-7%	1%	-7%	/	/	/	/	/
CCN(CC)c1ccc(N=Cc2ccc([N+](=O)[O-])o2)cc1	?	?	-6%	?	/	/	/	/	/
C=C(C)C(=O)OCC1CN2C(CCC(C)C2c2ccc(Br)cc2)C(=O)O1 (configuration not stated)	/	-1%[11.5 µM]	-2%[12.4 µM]	15%[12.4 µM]	/	/	/	/	/
COc1ccccc1N1CCN(C(=O)c2cc3ccc4ccc(C)[nH]c4c3n2)CC1	/	/	-2%	/	/	/	/	/	/
CCN1C(=O)c2cccc3c(Cl)ccc(c23)C1=O	-3%	i	3%	-3%	/	/	/	/	/
CCCCN(C(=O)c1cccc(N2C(=O)c3ccccc3C2=O)c1)c1c(N)n(CC(C)C)c(=O)[nH]c1=O	4%	/	/	-12%	/	/	/	/	/
Cc1oc(C)c2c(=O)ccc3c(c12)OC(N)=C(C#N)C3c1ccccc1Cl (configuration not stated)	?	?	?	1%	/	/	/	/	-21%
Cc1c2c(c(O)c3c(O)cccc13)C(=O)O[C@H]2C1C(N(C)C)C(O)=C(C(N)=O)C(=O)[C@H]1O (some centres not stated)	/	3.2µM*	18µM*	2µM*	10µM*	-4%[57.1 µM]	1.4µM*	2.2µM*	?	RECQ1 conf=40µM*;ADP FP counter=16µM*
O=C1C(=Cc2cccs2)C(=O)c2ccccc21	-25%	2%	-12%	4%	/	/	/	/	/
O=C(O)CC[C@@H](C(=O)O)N1C(=O)c2ccccc2C1=O	/	-5%	0%	?	-4%	6%	?	-2%	/
CCN(CC)c1ccc(C(=C2C=CC(=[N+](CC)Cc3cccc(S(=O)(=O)[O-])c3)C=C2)c2ccc(N(CC)Cc3cccc(S(=O)(=O)O)c3)cc2)cc1	/	4µM*	25µM*	?	?	28µM*	22µM*	25µM*	/
COc1ccc(S(=O)(=O)Nc2cc(SCC(=O)O)c(O)c3ccccc23)cc1	/	/	-21%	26%	/	/	/	/	/
COc1ccc(N2Cc3cccc(C(=O)O)c3C2=O)cc1	/	14µM*	16µM*	13µM*	4%	-1%	4µM*	?	4.5µM*	BLM inh-2=16µM*;RECQ1 conf=25µM*;ADP FP counter=-32%[91.9 µM]
CC1=[N+](C)c2ccc3ccccc3c2C1(C)C	-14%	3.5µM*	-9%	14µM*	1%	?	?	58%	22µM*	RECQ1 conf=7.9µM*;ADP FP counter=2.8µM*
CCn1c(SCC(=O)c2ccc(O)c(O)c2)nnc1-c1ccccc1OC	?	14µM*	-5%	?	4%	90%	?	2%	2µM*
CC(C)(C)N1C(=O)c2ccc(C(=O)O)cc2C1=O	2%	i	0%	4%	/	/	/	/	/
O=C(CSc1nc(-c2ccc(F)cc2)nc2c1Cc1ccccc1O2)Nc1ccc(C(=O)O)cc1	5µM*	?	8.9µM*	?	3.2µM*	?	4.5µM*	-38%	/	BLM inh-2=29µM*
O=c1oc2c3c4c(cc2s1)CCCN4CCC3	/	28µM*	?	28µM*	0%	46%	16µM*	-1%	/
O=C1c2ccccc2-c2onc3ccc(NCc4ccco4)c1c23	-3%	20µM*	-22%	?	/	/	14µM*	/	40µM*
Cc1cccc(N=C2NC(=O)S/C2=C\c2ccco2)c1	?	-5%	-21%	?	/	/	/	/	/
CCN(CC)S(=O)(=O)c1ccc(C(=O)NC(=S)N(CCC#N)Cc2cccnc2)cc1	11%	-4%	0%	2%	/	/	/	/	/	RECQ1 conf=0%;ADP FP counter=1%
C=CCNC(=O)c1onc(CSc2cccc(OC)c2)c1C(=O)O	13%	-6%	1%	1%	/	/	/	/	/	RECQ1 conf=6%;ADP FP counter=?
Cc1ccc(/C=C2/C(=O)c3ccc(C(=O)O)cc3C2=O)o1	1.6µM*	7.1µM*	75%	8.9µM*	/	/	?	/	/	RECQ1 conf=24%[114 µM];ADP FP counter=45µM*
O=C(Nc1nc(-c2ccco2)c(-c2ccco2)s1)C1CC(=O)N(c2ccc3c(c2)OCCO3)C1 (configuration not stated)	?	7.9µM*	14µM*	2.5µM*	11µM*	8%	?	-3%	?	RECQ1 conf=28µM*;ADP FP counter=40µM*
CCC(C)NC(=O)CSc1nc2c(sc3ccccc32)c(=O)n1Cc1ccccc1Cl (configuration not stated)	/	/	2%	/	/	/	/	/	/
CCn1c(SCC(=O)O)nc2sc3c(c2c1=O)CCC3	/	?	-8%	22µM*	-5%	12%	?	-8%	?

Assay outcomes (PubChem BioAssay)
